Source: PubChem BioAssay
In the library only some 2.4% were active in any assay of this set; here they are far more common.
D2 ag-1 – activates the human D2 dopamine receptor; P14416; DiscoveRx PathHunter D2 beta-arrestin, luminescence, 90 min; 100% = 57 uM dopamine signal; hit rate 0.084% among 360,000; AID 624465; activation, % (concentration not given with the values); in the data active means activation above about 40%; inconclusive means between about 15% and that limit
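Agonist mode: compounds alone added to overnight-plated D2 PathHunter cells for 90 min at 37 C, with 57 uM final dopamine (EC100) defining full response. Beta-arrestin recruitment detected by chemiluminescent reagent, read after 1 h at ambient temperature.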
D2 ag-2 – agonists of human D2 dopamine receptor; hit rate 0.53% among 340,000; activation, % at 2 µM; AID 485358; P14416; HEK293 T-REx D2 cells, calcium flux agonist mode;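 active means activation over 3 SD above normal in the single-dose calcium agonist read, cut at about 30% in these data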; further: 0% is about no effect
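Tetracycline-induced HEK293 Trex cells with D2 receptor force-coupled to calcium signaling, plated overnight at 30 C and loaded with no-wash calcium dye. Calcium flux read kinetically for 180 s after compound addition; responses flag agonists.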
D2 antag – antagonists of human D2 dopamine receptor; HEK293 TREx D2 cells, calcium flux, dopamine EC80; hit rate 2% among 340,000; P14416; inhibition, % at 10 µM; in the data active means inhibition above about 30%; inactive means below that, where a call was filed; further: 0% is about no effect
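HEK293 T-REx D2 cells, tet-induced, calcium dye no-wash. Cpd pintool add, 180 s kinetic, then EC80 DA, 180 s kinetic. Ca flux read.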
D2 PAM-1 – D2 dopamine receptor (human) potentiation; P14416; HEK293 T-REx D2, calcium flux, EC20 dopamine potentiation; potentiation, % at 10 µM; hit rate 0.34% among 340,000; AID 485347;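 active means potentiation over 3 SD above the plate norm, cut at about 30% in these data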; further: 0% is about no effect
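Tetracycline-induced HEK293 T-REx cells force-coupled to calcium signalling expressed D2; compounds were pin-added after a 10 s baseline, read kinetically 180 s, then an EC20 dopamine challenge followed with a further 180 s calcium read.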
D2 PAM-2 – human D2 receptor positive allosteric modulation; DiscoveRx D2 beta-arrestin cells, luminescence, 90 min; 100% = 57 uM dopamine signal; potentiation, % (test concentration not listed); hit rate 0.23% among 360,000; AID 624464; in the data active means potentiation above about 50%; inconclusive means mostly about 30% to 49%
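PathHunter D2 cells, attached overnight at 37 deg C, received compound in DMSO plus dopamine at EC20 (50 nM final) for 90 min at 37 deg C. Beta-arrestin recruitment was read as luminescence after 1 h with detection reagent at ambient temperature.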
D3 arrestin ag – activates human D3 dopamine receptor beta-arrestin recruitment | shares compounds with D2 ag-2 | DiscoveRx D3 beta-arrestin cells, luminescence, 90 min | Potency, µM (series often up to 76.9 µM), inactives show at the top dose activation, hits mostly activators | hit rate 4% among 2,300;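 further: potency means the concentration at half of the fitted maximal effect; 100% = dopamine control response; nearly all actives have a fitted effect of over 70% in size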
Target sequence (P35462 whole entry, looked up): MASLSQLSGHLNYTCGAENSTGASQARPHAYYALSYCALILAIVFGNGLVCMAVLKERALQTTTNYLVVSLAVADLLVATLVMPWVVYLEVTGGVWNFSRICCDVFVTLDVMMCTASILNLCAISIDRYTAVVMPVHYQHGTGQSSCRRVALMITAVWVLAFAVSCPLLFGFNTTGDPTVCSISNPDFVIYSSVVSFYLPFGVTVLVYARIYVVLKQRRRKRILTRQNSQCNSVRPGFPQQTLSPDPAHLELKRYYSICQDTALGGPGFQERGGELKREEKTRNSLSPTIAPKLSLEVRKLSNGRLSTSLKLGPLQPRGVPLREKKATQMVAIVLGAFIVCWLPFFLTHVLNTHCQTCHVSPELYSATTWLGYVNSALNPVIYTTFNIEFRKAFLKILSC
D2 ag-3 – activates human D2 dopamine receptor in D3 counterscreen; hit rate 5.9% among 2,300; shares compounds with D2 ag-2; Potency, µM (series often up to 76.9 µM), without a hit: at the top dose activation, hits mostly activators; DiscoveRx PathHunter D2 beta-arrestin, luminescence, 90 min; response scale: percent relative to full dopamine signal; further: potency means the concentration at half of the fitted maximal effect; % of control where 0% means no effect; nearly all actives have a fitted effect of over 70% in size
Starred values were filed as active, the others as inactive; ? = inconclusive; · = not tested or not shown. Unless noted, the call rests on the fitted dose curve; in most records, active means well fitted activation curve with a large enough effect; inconclusive means small, poorly fitted or top-dose-only effect; inactive means flat fitted curve, though single readings scatter.

SMILES	D2 ag-1	D2 ag-2	D2 antag	D2 PAM-1	D2 PAM-2	D3 arrestin ag	D2 ag-3
COC(=O)c1nn(-c2ccccc2)c2nnc(Cc3ccc(C)cc3)c(=O)n12	-4	0	-4	0	-7	·	·
O=C(c1ccco1)N1CCN(C(=O)C2CCN(S(=O)(=O)c3cccs3)CC2)CC1	-5	1	-1	-11	-13	0%	1%
CCOC(=O)N1CCN(C(=O)c2ccc(Cn3c(=S)[nH]c4cc(OCC)c(OCC)cc4c3=O)cc2)CC1	3	0	14	15	-18	·	·
COc1ccc(NC(=O)c2ccc(CN3CCN(c4ccccc4)CC3)cc2)cc1OC	?	60*	71*	-22	-6	10%	?
O=C(CSCc1ccccc1)NNc1c(F)c(F)cc(F)c1F	-4	-4	-5	-3	-9	·	·
CCS(=O)(=O)N1CCN=C1SCc1cccnc1	0	1	-15	3	-9	·	·
O=C(O)c1ccccc1SC1CC(=O)N(c2cccc3ccccc23)C1=O (stereo not drawn)	-1	41*	-8	-23	-2	-3%	-4%
Cn1c(O)c(/C=C2\C=Nc3ccccc32)sc1=Nc1ccc(C(=O)O)cc1	-1	0	-9	1	-4	·	·
Cc1ccc(CN2CCN(C(=O)C3CCC3)CC2)cc1	2	0	-14	-1	-10	·	·
COC(=O)C1CCN(Cc2nnc(-c3ccccc3)o2)CC1	?	45*	66*	-16	0	4µM*	15%
Cc1cc(C(=O)N2CCC(C)CC2)on1	1	1	0	10	-4	·	·
COc1ccc([C@H]2CC(=O)C=C(c3ccc4cc[nH]c4c3)C2)cc1	-2	-1	0	-4	-3	2%	-2%
CN(C)S(=O)(=O)N1CCC(n2cnc3cccnc32)CC1	·	0	·	1	·	·	·
CCCCOC(=O)c1ccc(NC(=O)c2cnc3n(c2=O)CCS3)cc1	1	0	4	-1	14	10%	17%
CC1(C)NC(=O)N(CC(=O)N2CCN(S(=O)(=O)c3cc(Cl)ccc3Cl)CC2)C1=O	-2	·	·	7	2	-9%	-3%
O=C(NCCN1CCN(c2ccccc2)CC1)c1cccc(Br)c1	8	89*	78*	-33	-2	25%	20%
CC(=O)N1CCN(Cc2nc3scc(-c4ccccc4)c3c(=O)[nH]2)CC1	-4	·	·	0	-4	·	·
CCOC(=O)N1CCN(CC(=O)Nc2c(C(=O)OC)[nH]c3cc(C)ccc23)CC1	15	·	·	-12	-7	?	16%
COc1ccccc1-c1cc(C(=O)NCc2ccc(Cl)cc2)no1	-2	·	·	·	-17	·	·
O=C(N/N=C/c1cn(-c2ccccc2)nc1-c1cc2ccccc2o1)c1ccccc1Br	-3	0	-5	-6	-8	·	·
CN(c1ccc(C(=O)Nc2ccc3c(c2)OCO3)cc1)S(C)(=O)=O	-4	0	0	-3	-13	·	·
COc1ccc(Cn2nnnc2CN2CCc3ccccc3C2)cc1	?	57*	34*	-11	11	6%	?
CCc1ccc(OCC(O)CN2CCN(c3ccccn3)CC2)cc1 (stereo not drawn)	?	80*	-4	-36	6	?	?
O=C(c1ccc(OCC2CCCO2)cc1)N1CCN(S(=O)(=O)c2cccc(F)c2)CC1 (stereo not drawn)	-3	0	12	2	14	-2%	2%
COc1ccc(S(=O)(=O)N2CCN(C3CCN(Cc4ccccc4)CC3)CC2)cc1	-3	0	-17	-4	-15	·	·
CCn1c(COC(=O)CNC(=O)c2cc(OC)c(OC)c(OC)c2)nc2cc(S(=O)(=O)N(C)C)ccc21	2	0	-8	2	-1	·	·
COc1ccccc1OCCNC(=O)CCNC(=O)c1ccccc1OC	-2	0	26	4	9	-4%	-3%
